# High-throughput results (PubChem)
# 3T3 cytotox = cytotoxic compounds in NIH 3T3 cells; Potency, µM (doses to about 96.7 µM), for the others: at the top dose activity change, negative = cytotoxicity, actives largely listed as inhibitors; NIH 3T3 viability, CellTiter-Glo ATP luminescence, 48-72 h; actives 4.3% (n = 94,000); note: nearly all actives have a fitted effect of over 55% in size
#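 Cytotoxicity is measured as loss of cellular ATP: NIH 3T3 cells (400/well) are exposed to compound for 48 or 72 hr at 37 °C, then CellTiter-Glo luminescence is imaged after 10 min at room temperature.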
# FLuc inh = blocks purified firefly luciferase enzyme activity; P08659; purified P. pyralis luciferase, luminescence, biochemical; Potency, µM (highest dose often 115 µM), actives largely listed as inhibitors; actives 2.5% (n = 76,000); note: nearly all actives have a fitted effect of over 65% in size
# Target sequence (P08659 whole entry, looked up): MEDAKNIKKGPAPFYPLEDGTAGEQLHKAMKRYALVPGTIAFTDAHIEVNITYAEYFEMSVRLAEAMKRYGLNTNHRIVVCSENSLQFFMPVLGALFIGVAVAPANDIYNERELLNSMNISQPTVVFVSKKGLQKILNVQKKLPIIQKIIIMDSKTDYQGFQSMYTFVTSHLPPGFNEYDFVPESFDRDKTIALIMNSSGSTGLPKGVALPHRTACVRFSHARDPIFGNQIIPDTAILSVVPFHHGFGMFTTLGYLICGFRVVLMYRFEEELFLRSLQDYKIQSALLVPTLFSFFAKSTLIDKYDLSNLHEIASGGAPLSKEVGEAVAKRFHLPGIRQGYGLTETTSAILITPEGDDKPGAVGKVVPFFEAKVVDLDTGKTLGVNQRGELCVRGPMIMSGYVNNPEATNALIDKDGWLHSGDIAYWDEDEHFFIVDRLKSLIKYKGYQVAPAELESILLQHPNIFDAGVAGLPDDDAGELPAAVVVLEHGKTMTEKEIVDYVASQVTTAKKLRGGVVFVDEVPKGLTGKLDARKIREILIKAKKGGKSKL
#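 Inhibitors were tested against purified firefly luciferase in a biochemical, low-substrate format (both substrates at 10uM) and luminescence measured with a CCD imager.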
# hNpr1 antagonist = blocks ANP-stimulated signaling of human Npr1 receptor; AID 1347048; HEK293 hNpr1 GloSensor cGMP, ANP-stimulated luminescence; Potency, µM (highest dose often 46.3 µM), for the others: top-dose activity change, negative = inhibition, actives largely listed as inhibitors; actives 1.6% (n = 76,000); P16066; calls by dose curve; note: nearly all actives have a fitted effect of over 60% in size
#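 Compound pre-incubated 30 min at room temperature on GloSensor-loaded HEK293 cells stably carrying hNpr1 and the pGS-40F cGMP biosensor. Stimulation uses hNppA at 0.1 nM final; luminescence is taken at baseline and 20 min post-agonist.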
# HEK cytotox = cytotoxic compounds in HEK 293 cells; AID 1345083; Potency, µM (series often up to 115 µM), for inactives: top-dose activity change, negative = cytotoxicity, hits mostly inhibitors; actives 6.6% (n = 94,000); HEK 293 viability, ATP luminescence (CellTiter-Glo), 48-72 h; note: nearly all actives have a fitted effect of over 60% in size
#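 HEK 293 cells seeded at 250 cells/well were exposed to compound for 48 or 72 hr at 37 degree Celsius. Viability taken as ATP content by CellTiter-Glo luminescence.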
# * marks the source's active call; other numbers are inactive results; i = inactive; u = inconclusive; x = not tested or not shown; [ ] = dose if it differs, or a comment. Most compounds without a hit are left out; they make up all but 11% or so of the library. Unless noted, calls come from the whole dose curve; as a rule, active = well fitted curve in the direction sought with a large enough effect; inconclusive = small, poorly fitted or top-dose-only effect, or another doubt; inactive = no such curve, though single readings can be large; an effect the other way counts as inactive or inconclusive. % is set by controls: 0 for no effect and ±100 for the full control effect; potency is the fitted concentration of half-maximal effect.
SMILES,3T3 cytotox,FLuc inh,hNpr1 antagonist,HEK cytotox
Cc1cccc(-c2nc3ccc(C(=O)NC4CCCCCC4)cc3o2)n1,u,x,x,79µM*
Cn1ccnc1-c1ccc(N2CCC(CO)(CCOc3ccccc3)CC2)nn1,u,40µM*,-19%,u
COc1ccccc1-c1nc2nccc(-c3ccc(Cl)cc3)n2n1,-9%,i,-8%,u
Cc1ccc(-c2cc(-c3cccnc3)c3cncn3c2)cn1,40µM*,i,-14%[70.6 µM],u
CCCc1noc(-c2cccn3c(CNC(=O)c4ccc(C(C)(C)C)cc4)nnc23)n1,40µM*,i,-5%,u
Cc1ccc(Nc2ccnc(N3CCCC(C(=O)NCc4cccc(F)c4)C3)n2)cc1 (stereo not given),u,x,x,50µM*
O=C1CCN(Cc2ccncc2)CCCC(c2nc(-c3cccnc3)no2)CCN1 (stereo not given),-2%,i,2%,i
CN1CC2(CCN(Cc3cn[nH]c3-c3cccs3)CC2)CC1C(=O)N1CCOCC1 (stereo not given),-18%,i,-6%,i
COc1ccc(-c2nc(C)nc3c2CN(C(C)=O)CC3)cc1,-23%[138 µM],i,-13%[70.6 µM],-16%[172 µM]
CC(=O)N1CCN(c2cc(-c3noc([C@@H]4CCCN4Cc4ccc(C(F)(F)F)cc4)n3)ccn2)CC1,-35%,i,-15%,28µM*
O=C(Nc1ccc(F)cc1)[C@@H]1C[C@@H](c2cccc(C(F)(F)F)c2)N(CC2CCOCC2)C1,25µM*,i,-18%,u
O=C(COc1ccc(F)cc1)N1CCCC(c2noc(COc3ccccc3F)n2)C1 (stereo not given),u,u,0%,u
O=C(NC1CCN(Cc2ccc(-c3ccsc3)cc2)C1)c1ccncc1 (stereo not given),u,x,x,40µM*
O=C(CC1CCc2ccccc21)N1CCCN(c2ncccn2)CC1 (stereo not given),2%,i,-2%,3%
Cc1cccc(CN2CCNc3cc(-c4ccnc(C)c4)ncc3C2)c1,u,u,-17%[70.6 µM],40µM*
CN1c2cc(C(=O)Nc3ccc(N4CCOCC4)cc3)ccc2C(=O)N2CCCCC21 (stereo not given),u,i,-6%,u
O=C(NC1CCCN(c2ccnc3ccnn23)C1)c1ccncc1 (stereo not given),-28%[138 µM],x,x,u
COc1ccccc1-c1ccc(CN2CCCCC2C(=O)NCc2cccc(C(F)(F)F)c2)cc1 (stereo not given),u,x,x,28µM*
O=C1NCc2ccccc2CC12CCN(Cc1cnc3ccccc3c1)CC2,-18%,x,x,u
COCCc1noc(C2CN(C(=O)CCC3CCCC3)C2)n1,u,x,x,-6%
COc1ccccc1-c1nc(-c2c(C)noc2C)cc2cc(CN(C)C)oc12,u,i,1%[70.6 µM],u
COc1ccc(NC(=O)c2ccc3c(c2)C2(CCN(C)C2)CN3CC2CC2)cc1 (stereo not given),25µM*,i,-5%[70.6 µM],50µM*
O=C(NCc1ccccc1)c1ccccc1OC1CN(Cc2ccc(F)c(F)c2)C1,40µM*,i,-13%,u
Cc1cc(=O)n(CC(=O)Nc2cccc(Cl)c2)c(N(C)Cc2ccccc2)n1,u,i,u,u
O=C(Nc1cccc(C(F)(F)F)c1)N[C@H]1CO[C@H]2[C@@H]1OC[C@@H]2n1nnnc1-c1ccc2c(c1)OCO2,32µM*,i,u,40µM*
SMILES,3T3 cytotox,FLuc inh,hNpr1 antagonist,HEK cytotox
COc1ccccc1-c1cc(C(=O)NCC2CCCCC2)c2cnn(C)c2n1,-17%,x,x,-2%
CC(C)Cc1cc(C[C@@H]2C[C@H](NC(=O)c3ccco3)C2(C)C)no1,u,i,-17%[70.6 µM],71µM*
CN1C[C@H](C(=O)Nc2ccccc2)C[C@H]1c1cccc(C(F)(F)F)c1,45µM*,i,-15%[70.6 µM],79µM*
CC(=O)N1CCC2(CC1)OC(=O)N(Cc1ccccc1F)C2(C)c1ccccc1 (stereo not given),35µM*,i,-2%[70.6 µM],-3%[172 µM]
Cn1nc(CN2CCN(c3ccncc3)CC2)c2c(Cl)cccc21,-19%,i,2%,u
COc1ccc(-c2cc(N3CCOCC3=O)c3cncn3c2)cc1OC,u,i,1%[70.6 µM],-7%[172 µM]
O=C(NCC1Cn2cccc2CN1Cc1ccccc1)c1n[nH]c2ccccc12 (stereo not given),u,14µM*,-27%,u
O=C(NCCCN1CCCC1=O)c1csc(N2CCN(c3ccc(F)cc3)CC2)n1,-24%,i,-17%,u
c1ccc(-c2ccccc2Nc2cnc3ccc(-n4ccnc4)nn23)cc1,25µM*,i,u,32µM*
Cc1ccc(NC(=O)N2CCC3(CC2)C(=O)N(CC(=O)N2CCCC2)CN3c2ccccc2)cc1,u,8.9µM*,-3%,u
O=C(NCc1nnc2c(-c3nc(C4CC4)no3)cccn12)c1nccc2ccccc12,45µM*,i,-13%,u
CC(C)Cn1c(=O)c(C(=O)NCC(F)(F)F)nc2cccnc21,-3%,x,x,5%
COc1ccc(O)c(CN2CCC(CO)(Cc3ccccc3Cl)CC2)c1,u,i,-12%,u
COc1ccc(CN2C[C@H]3CN(S(=O)(=O)c4ccc(OC)cc4)CCN3C2=O)cc1,u,i,u,u
Cc1ccc(-n2cc(CN3CCN4CCCC4C3)c(-c3cccc(C)c3)n2)cc1 (stereo not given),25µM*,u,-3%,28µM*
O=C(N[C@H]1[C@H](O)[C@H](O)C[C@@H]1c1ccc(C(F)(F)F)nc1)c1ccc2c(c1)OCCO2,-22%[174 µM],i,-2%[70.6 µM],-8%[172 µM]
Cc1cc(C)cc(NC(=O)Cn2c(-c3cccc(Cl)c3)nc(C)c(CCO)c2=O)c1,-12%,i,5%,u
CC(=O)Nc1cccc(C(=O)NC2CCCN(c3cc(-c4ccc(Cl)cc4)[nH]n3)C2)c1 (stereo not given),u,32µM*,5%,45µM*
CN(C)C(=O)C1CN(C(=O)c2ccc(C#N)cc2)CC12CCOCC2 (stereo not given),-2%,i,-1%,-22%
CC(C)c1noc(CN(C)C(=O)c2csc3nc(-c4ccc(F)cc4)cn23)n1,u,i,u,45µM*
CCN1C(=O)C2CC3(CCN(Cc4ccc(F)c(F)c4)CC3)CN2C1=O (stereo not given),u,i,-11%,32µM*
